From the supplement of paper PMC11732987, “Enantioselective OTUD7B fragment discovery through chemoproteomics screening and high-throughput optimisation” (Communications Chemistry, 2025)

How the values were obtained:
Assay in all cases: log2 ratio of Biotin-Ahx-Ub-VS probe labelling (fragment/DMSO); higher = less target engagement (more negative = stronger competition), active = hit call of the paper (q ≤ 0.05, log2 ratio ≤ -1)
Settings in all cases: compound concentration: 200 uM; treatment time: 3 h
USP34 = USP34 (UniProt Q70CQ2)
How it was run: (§1)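 Global-median-normalised Spectronaut label-free quantities were compared by unpaired t-test, and values are average log2 ratios of fragment over vehicle. Only proteins with ≥2 unique peptides were used. HEK293T lysate (495 µg per sample) was treated in triplicate with fragment at 200 µM or vehicle for 3 h and then with Biotin-Ahx-Ub-VS at 0.5 µM final for 1 h. Labelled DUBs were then NeutrAvidin-enriched, digested with LysC and trypsin, and run by diaPASEF LC-MS/MS.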

USP36 = target: T1, USP36 (UniProt Q9P275)
T1 sequence (whole entry): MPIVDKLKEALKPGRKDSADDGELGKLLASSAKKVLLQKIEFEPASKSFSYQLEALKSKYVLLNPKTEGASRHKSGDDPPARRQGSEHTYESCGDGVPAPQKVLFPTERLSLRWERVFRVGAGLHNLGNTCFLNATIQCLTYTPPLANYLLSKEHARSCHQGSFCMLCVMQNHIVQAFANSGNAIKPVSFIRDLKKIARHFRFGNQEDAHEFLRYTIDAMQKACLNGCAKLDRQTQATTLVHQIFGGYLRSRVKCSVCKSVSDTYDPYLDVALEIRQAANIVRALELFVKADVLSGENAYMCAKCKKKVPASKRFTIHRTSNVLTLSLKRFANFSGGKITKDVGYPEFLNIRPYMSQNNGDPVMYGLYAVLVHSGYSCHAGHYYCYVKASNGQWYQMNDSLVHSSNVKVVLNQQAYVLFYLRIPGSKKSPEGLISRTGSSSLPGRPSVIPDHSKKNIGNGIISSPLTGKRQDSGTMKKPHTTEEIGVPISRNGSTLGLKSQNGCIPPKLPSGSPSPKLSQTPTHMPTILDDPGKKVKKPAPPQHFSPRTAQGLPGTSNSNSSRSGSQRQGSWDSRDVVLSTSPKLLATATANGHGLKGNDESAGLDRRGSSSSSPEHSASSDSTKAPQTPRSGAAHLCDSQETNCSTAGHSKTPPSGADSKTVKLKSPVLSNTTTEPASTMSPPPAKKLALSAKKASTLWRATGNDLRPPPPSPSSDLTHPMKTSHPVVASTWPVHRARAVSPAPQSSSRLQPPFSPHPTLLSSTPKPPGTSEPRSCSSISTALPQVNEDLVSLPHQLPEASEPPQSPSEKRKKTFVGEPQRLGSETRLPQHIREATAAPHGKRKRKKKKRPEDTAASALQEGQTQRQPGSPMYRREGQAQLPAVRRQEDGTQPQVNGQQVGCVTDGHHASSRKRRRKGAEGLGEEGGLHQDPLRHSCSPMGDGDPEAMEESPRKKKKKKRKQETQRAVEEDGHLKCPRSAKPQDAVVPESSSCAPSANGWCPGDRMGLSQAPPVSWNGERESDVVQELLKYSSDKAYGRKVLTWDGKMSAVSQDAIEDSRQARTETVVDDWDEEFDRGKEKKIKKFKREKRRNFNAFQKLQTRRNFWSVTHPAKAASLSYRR
How it was run: as §1

USP38 = target: T2, USP38 (UniProt Q8NB14)
T2 sequence (whole entry): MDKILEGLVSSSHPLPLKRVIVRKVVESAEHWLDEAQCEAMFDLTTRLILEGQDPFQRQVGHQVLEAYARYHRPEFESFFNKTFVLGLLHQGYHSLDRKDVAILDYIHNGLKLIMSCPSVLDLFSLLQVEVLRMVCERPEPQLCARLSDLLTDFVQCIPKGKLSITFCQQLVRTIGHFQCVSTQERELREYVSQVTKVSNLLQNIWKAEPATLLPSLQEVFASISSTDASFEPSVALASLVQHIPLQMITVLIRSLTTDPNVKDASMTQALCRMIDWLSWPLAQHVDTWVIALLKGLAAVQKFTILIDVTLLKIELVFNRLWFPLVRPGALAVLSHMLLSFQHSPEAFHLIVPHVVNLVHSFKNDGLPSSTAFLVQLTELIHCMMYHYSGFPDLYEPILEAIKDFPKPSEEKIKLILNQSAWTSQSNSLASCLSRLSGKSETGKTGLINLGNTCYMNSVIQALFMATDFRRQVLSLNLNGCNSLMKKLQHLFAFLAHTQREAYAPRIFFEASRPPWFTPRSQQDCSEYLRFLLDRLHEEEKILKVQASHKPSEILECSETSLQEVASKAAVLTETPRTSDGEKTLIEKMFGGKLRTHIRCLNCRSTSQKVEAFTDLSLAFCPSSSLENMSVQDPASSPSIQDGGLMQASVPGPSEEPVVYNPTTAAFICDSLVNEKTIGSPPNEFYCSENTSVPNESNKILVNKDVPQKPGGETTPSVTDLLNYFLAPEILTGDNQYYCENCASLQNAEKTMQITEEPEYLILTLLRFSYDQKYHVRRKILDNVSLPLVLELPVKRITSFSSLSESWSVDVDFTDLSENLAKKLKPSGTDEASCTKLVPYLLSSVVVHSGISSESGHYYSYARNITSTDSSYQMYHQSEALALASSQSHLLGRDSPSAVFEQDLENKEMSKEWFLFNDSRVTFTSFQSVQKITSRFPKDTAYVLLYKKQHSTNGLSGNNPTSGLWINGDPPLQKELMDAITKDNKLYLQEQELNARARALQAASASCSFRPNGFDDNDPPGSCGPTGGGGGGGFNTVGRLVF
How it was run: as §1

USP39 = target: T3, USP39 (UniProt Q53GS9)
T3 sequence (whole entry): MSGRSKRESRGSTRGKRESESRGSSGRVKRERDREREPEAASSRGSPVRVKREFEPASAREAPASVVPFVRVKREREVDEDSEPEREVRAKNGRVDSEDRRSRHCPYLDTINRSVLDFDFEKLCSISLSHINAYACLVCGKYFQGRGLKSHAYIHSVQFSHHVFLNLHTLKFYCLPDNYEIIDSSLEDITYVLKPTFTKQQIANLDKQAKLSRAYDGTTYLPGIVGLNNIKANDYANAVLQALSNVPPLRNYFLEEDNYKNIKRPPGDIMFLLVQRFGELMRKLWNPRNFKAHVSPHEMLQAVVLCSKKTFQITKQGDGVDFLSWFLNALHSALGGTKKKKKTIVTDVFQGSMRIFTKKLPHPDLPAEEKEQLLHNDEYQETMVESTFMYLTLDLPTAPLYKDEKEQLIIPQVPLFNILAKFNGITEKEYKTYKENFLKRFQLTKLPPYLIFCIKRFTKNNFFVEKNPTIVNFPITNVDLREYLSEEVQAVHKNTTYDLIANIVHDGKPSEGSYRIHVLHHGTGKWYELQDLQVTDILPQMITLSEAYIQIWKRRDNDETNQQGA
How it was run: as §1

USP4 = target: T4, USP4 (UniProt Q13107)
T4 sequence (whole entry): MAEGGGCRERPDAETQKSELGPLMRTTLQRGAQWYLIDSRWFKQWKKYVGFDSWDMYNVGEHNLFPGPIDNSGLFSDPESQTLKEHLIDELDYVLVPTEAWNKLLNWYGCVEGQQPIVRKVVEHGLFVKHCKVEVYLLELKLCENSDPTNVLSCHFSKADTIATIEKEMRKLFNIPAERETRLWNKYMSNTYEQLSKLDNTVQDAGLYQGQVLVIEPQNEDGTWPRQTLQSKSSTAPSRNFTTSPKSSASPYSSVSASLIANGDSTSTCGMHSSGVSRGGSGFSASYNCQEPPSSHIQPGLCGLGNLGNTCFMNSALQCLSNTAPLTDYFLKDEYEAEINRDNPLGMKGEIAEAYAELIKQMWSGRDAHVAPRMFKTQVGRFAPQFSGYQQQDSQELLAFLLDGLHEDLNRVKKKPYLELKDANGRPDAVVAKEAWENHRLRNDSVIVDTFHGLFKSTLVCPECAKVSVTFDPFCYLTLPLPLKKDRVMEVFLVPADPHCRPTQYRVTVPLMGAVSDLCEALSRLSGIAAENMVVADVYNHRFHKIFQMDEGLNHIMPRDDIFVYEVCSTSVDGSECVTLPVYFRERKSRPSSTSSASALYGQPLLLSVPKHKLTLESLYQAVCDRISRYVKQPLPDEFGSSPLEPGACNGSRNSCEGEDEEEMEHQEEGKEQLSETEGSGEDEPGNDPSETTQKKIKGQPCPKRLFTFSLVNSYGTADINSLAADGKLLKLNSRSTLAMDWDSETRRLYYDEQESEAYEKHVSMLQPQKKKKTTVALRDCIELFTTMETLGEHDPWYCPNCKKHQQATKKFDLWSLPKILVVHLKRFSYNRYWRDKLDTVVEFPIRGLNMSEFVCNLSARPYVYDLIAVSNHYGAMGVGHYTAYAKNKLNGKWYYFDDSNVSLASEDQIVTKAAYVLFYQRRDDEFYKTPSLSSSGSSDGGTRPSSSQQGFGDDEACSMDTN
How it was run: as §1

Measured: log2 ratio of Biotin-Ahx-Ub-VS probe labelling

Sequence of USP34 (Q70CQ2 whole entry, the tested form may be a part): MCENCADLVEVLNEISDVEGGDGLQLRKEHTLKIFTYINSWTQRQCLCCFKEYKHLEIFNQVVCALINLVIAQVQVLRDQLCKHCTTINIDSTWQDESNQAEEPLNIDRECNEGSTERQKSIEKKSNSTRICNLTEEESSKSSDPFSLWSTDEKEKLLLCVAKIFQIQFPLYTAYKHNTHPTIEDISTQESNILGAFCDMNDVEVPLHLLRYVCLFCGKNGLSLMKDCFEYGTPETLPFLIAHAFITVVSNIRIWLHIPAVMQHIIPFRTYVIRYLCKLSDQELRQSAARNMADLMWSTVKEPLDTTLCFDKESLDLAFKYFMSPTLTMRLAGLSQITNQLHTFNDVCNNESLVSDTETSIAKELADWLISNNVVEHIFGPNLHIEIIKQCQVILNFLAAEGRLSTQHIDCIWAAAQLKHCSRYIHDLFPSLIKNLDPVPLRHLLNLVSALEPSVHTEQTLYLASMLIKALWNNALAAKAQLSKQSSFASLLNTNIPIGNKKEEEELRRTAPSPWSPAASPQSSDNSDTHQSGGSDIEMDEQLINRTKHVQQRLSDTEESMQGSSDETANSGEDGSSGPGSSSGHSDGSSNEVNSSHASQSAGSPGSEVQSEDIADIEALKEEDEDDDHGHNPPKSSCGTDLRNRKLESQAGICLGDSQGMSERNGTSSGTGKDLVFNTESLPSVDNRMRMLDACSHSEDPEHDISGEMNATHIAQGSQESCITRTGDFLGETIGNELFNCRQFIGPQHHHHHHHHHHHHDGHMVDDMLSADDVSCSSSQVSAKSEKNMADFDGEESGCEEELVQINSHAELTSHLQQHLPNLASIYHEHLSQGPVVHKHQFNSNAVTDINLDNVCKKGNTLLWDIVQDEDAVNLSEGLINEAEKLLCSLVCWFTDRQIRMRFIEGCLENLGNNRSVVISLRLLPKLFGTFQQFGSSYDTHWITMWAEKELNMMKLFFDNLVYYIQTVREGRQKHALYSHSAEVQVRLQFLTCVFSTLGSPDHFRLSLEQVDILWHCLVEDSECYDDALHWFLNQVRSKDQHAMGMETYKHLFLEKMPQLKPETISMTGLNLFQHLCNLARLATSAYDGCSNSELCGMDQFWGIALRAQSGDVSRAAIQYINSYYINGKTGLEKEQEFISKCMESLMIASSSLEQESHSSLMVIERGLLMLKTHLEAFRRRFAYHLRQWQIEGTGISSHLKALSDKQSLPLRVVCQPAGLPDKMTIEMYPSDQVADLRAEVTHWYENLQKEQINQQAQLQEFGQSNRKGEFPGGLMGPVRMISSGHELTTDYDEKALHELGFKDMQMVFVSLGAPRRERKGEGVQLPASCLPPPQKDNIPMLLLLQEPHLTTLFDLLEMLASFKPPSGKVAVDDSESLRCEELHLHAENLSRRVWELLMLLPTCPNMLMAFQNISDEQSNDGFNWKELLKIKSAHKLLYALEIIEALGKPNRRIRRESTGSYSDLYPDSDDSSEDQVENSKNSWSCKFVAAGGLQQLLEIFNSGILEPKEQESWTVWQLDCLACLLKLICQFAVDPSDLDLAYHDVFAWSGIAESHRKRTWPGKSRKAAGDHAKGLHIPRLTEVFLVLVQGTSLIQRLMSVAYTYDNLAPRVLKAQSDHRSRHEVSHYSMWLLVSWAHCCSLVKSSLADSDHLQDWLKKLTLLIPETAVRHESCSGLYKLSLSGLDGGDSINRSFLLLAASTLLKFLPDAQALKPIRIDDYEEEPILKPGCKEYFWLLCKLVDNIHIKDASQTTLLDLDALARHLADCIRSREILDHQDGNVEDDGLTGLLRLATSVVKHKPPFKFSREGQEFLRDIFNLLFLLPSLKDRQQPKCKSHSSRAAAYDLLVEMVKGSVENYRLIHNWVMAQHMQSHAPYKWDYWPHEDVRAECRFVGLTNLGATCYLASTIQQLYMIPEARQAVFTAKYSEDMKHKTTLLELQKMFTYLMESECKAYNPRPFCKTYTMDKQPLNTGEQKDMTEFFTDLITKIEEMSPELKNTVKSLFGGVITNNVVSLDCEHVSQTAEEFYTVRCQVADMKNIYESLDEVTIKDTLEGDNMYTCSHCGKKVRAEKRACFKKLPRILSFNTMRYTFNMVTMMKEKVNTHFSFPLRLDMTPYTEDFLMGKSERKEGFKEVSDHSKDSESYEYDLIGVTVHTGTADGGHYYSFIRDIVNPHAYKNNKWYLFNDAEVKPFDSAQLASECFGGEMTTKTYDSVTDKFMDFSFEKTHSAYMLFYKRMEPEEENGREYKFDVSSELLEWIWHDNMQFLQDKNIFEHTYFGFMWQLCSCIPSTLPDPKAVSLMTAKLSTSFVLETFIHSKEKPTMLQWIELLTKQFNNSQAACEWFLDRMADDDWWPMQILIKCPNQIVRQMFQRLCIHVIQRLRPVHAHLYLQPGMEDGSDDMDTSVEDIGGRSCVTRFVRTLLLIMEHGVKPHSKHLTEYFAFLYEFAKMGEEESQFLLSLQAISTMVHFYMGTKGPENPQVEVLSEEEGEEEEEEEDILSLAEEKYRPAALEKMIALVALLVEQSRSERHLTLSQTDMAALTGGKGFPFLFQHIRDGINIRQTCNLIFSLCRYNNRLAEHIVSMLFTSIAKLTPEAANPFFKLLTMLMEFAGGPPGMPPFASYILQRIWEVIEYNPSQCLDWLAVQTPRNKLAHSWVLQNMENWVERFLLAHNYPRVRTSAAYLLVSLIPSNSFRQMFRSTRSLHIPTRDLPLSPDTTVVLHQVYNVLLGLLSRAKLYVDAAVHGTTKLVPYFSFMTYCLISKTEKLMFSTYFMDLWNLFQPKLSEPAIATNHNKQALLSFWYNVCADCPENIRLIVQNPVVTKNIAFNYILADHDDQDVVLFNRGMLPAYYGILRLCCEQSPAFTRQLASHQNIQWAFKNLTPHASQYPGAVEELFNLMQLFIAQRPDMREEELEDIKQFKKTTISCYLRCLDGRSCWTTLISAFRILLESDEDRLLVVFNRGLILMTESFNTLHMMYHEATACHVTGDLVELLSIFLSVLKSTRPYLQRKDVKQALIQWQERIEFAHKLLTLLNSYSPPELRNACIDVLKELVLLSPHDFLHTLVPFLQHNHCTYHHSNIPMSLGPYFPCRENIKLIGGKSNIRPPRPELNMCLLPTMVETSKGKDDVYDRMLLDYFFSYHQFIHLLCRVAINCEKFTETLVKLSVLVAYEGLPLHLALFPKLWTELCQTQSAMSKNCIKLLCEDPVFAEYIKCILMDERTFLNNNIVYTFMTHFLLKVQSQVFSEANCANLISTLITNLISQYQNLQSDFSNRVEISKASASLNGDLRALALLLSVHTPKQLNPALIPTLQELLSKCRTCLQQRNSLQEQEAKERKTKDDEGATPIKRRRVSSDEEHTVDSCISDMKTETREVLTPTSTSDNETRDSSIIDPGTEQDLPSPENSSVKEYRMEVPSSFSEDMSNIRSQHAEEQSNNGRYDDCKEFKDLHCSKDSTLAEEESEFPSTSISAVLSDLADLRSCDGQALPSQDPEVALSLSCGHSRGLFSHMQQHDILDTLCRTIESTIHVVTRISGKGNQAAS

CCC1c2ccsc2CCN1C(=O)CCl (stereo not given)
inactive: USP34 -0.381 | USP36 -0.0771 | USP38 -0.204 | USP39 0.162 | USP4 -0.497
